# Reference: article PMC7862700, “An all-to-all approach to the identification of sequence-specific readers for epigenetic DNA modifications on cytosine”
# Tests used:
# Assay in all cases: DAPPL (digital affinity profiling via proximity ligation, sequencing); 10 mM Tris-HCl pH 7.5, 50 mM NaCl, 1 mM DTT, 4% glycerol, room temperature, 30 min; GST-TFs on glutathione beads, 16-mer random dsDNA library, 0.1% formaldehyde crosslink after washing; high values mean tight binding
# FLI1 = target: T1, FLI1 (Homo sapiens, UniProt Q01543 1-452); settings: protein: recombinant; tags: N-terminal GST; dsDNA, one strand shown
# T1 sequence: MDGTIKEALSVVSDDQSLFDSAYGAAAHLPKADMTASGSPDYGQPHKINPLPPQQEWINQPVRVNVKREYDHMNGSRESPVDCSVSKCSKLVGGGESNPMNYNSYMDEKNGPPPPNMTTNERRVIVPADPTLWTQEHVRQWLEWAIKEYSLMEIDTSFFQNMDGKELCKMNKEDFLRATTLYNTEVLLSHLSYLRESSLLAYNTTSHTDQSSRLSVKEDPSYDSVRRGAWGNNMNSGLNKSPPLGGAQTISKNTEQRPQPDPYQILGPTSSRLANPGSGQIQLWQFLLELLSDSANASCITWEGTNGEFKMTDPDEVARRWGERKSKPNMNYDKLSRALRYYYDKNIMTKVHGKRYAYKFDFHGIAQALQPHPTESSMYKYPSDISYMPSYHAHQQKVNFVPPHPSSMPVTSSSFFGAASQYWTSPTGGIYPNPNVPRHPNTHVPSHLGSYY
# Method in brief: (§1)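 Human transcription factors were made in yeast as GST fusions, captured on glutathione beads and barcoded with DNA. With a tag-only sample included, the pool was incubated with 200 nmole of a random double-stranded 16-mer DNA library in Tris/NaCl/DTT/glycerol buffer at room temperature for 30 min, then crosslinked with 0.1% formaldehyde after washing, ligated by proximity, amplified and sequenced. For binding signal, each hexamer's read frequency for a factor is divided by its frequency for the tag-only sample.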
# ELK1 = target: T2, ELK1 (Homo sapiens, UniProt P19419 1-428); settings: protein: recombinant; tags: N-terminal GST; dsDNA, one strand shown
# T2 sequence: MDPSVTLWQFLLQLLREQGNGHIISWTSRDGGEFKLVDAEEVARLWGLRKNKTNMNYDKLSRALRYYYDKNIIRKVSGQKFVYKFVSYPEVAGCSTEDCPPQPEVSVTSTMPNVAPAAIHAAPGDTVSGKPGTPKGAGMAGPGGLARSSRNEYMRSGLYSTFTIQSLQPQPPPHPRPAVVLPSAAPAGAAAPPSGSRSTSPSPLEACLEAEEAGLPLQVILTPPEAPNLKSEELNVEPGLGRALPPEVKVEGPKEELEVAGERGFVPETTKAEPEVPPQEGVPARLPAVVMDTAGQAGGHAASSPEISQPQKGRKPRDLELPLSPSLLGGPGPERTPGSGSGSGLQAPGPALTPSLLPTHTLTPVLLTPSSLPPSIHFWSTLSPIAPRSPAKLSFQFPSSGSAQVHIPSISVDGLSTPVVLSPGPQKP
# Method in brief: as §1
# GABPA = target: T3, GABPA (Homo sapiens, UniProt Q06546 1-454); settings: protein: recombinant; tags: N-terminal GST; dsDNA, one strand shown
# T3 sequence: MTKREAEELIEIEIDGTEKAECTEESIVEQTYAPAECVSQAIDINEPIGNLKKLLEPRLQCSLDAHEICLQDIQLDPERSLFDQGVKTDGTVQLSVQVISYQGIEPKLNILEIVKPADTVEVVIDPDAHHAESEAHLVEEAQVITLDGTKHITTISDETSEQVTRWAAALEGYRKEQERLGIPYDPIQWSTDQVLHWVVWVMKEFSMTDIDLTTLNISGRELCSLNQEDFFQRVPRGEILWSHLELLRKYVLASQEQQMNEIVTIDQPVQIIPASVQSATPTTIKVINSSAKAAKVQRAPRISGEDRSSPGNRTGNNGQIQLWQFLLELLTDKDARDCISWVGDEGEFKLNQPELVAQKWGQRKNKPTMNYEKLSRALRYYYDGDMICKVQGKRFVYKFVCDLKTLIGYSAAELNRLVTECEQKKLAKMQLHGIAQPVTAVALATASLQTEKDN
# Method in brief: as §1
# ERG = target: T4, ERG (Homo sapiens, UniProt P11308 1-479); settings: protein: recombinant; tags: N-terminal GST; dsDNA, one strand shown
# T4 sequence: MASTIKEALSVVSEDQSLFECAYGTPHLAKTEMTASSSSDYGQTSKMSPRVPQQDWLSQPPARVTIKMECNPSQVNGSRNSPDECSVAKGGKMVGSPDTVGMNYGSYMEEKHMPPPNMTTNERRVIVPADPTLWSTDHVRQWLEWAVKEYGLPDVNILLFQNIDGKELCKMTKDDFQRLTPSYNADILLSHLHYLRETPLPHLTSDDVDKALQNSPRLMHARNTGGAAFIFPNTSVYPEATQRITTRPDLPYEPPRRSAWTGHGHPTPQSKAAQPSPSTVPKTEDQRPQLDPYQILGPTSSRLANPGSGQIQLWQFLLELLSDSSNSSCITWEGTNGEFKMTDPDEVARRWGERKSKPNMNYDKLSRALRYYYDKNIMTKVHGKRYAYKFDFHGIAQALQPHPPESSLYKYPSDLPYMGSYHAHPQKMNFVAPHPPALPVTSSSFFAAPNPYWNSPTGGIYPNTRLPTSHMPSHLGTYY
# Method in brief: as §1
# ELF1 = ELF1 (Homo sapiens, UniProt P32519 1-619); settings: protein: recombinant; tags: N-terminal GST; dsDNA, one strand shown
# Sequence of ELF1 (P32519 whole entry): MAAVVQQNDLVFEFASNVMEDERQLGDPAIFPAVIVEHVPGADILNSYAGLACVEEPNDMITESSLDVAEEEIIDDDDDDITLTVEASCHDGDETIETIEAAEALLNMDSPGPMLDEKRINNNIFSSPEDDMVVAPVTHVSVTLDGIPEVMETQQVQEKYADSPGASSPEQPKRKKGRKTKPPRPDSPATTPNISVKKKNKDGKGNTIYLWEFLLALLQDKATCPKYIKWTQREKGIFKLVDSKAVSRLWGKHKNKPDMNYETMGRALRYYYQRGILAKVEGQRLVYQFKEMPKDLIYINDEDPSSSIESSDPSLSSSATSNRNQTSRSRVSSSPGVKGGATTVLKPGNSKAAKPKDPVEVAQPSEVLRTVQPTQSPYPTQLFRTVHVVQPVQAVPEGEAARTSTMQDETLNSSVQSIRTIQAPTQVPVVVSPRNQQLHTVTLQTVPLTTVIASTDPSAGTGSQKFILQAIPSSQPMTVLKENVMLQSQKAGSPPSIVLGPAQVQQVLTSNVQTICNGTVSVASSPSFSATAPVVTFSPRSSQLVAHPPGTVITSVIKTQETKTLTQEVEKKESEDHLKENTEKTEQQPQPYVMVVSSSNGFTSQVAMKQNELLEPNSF
# Method in brief: as §1
# EHF = target: T5, EHF (Homo sapiens, UniProt Q9NZC4 1-300); settings: protein: recombinant; tags: N-terminal GST; dsDNA, one strand shown
# T5 sequence: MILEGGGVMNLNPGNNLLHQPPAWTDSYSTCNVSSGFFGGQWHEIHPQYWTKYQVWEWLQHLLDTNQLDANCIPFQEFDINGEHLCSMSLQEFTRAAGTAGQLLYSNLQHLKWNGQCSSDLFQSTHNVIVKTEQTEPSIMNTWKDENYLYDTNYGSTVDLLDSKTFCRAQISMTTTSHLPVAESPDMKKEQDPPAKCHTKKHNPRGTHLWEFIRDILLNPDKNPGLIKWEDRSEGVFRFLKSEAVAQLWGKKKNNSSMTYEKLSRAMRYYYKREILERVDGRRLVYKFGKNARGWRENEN
# Method in brief: as §1
# SPIB = SPIB (Homo sapiens, UniProt Q01892 1-262); settings: protein: recombinant; tags: N-terminal GST; dsDNA, one strand shown
# Sequence of SPIB (Q01892 whole entry): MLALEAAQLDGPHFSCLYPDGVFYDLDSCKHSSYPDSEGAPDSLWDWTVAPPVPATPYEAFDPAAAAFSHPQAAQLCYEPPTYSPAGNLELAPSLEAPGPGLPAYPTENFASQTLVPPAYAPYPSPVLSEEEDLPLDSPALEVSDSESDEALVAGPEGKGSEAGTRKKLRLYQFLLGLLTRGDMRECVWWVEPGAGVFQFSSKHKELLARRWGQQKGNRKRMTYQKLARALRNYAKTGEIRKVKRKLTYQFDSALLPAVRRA
# Method in brief: as §1
# ELK3 = target: T6, ELK3 (Homo sapiens, UniProt P41970 1-407); settings: protein: recombinant; tags: N-terminal GST; dsDNA, one strand shown
# T6 sequence: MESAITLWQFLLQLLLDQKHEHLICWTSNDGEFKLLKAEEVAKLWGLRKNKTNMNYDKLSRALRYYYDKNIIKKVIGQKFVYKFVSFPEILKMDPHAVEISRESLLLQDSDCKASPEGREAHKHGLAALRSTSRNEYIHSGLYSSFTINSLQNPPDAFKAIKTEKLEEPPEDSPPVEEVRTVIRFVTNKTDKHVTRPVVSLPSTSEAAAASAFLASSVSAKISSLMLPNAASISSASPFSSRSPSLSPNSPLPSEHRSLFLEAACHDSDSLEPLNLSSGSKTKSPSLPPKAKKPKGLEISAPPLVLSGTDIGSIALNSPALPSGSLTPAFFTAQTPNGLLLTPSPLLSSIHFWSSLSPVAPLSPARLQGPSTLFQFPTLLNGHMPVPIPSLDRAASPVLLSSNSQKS
# Method in brief: as §1
# FEV = target: T7, FEV (Homo sapiens, UniProt Q99581 1-238); settings: protein: recombinant; tags: N-terminal GST; dsDNA, one strand shown
# T7 sequence: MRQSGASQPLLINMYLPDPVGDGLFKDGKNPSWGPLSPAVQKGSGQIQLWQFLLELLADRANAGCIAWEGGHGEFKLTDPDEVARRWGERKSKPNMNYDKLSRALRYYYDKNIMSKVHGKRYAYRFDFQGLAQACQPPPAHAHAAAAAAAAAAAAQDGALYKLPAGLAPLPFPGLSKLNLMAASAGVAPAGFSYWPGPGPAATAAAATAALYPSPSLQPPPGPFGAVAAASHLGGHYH
# Method in brief: as §1
# ETV5 = ETV5 (Homo sapiens, UniProt P41161 1-510); settings: protein: recombinant; tags: N-terminal GST; dsDNA, one strand shown
# Sequence of ETV5 (P41161 whole entry): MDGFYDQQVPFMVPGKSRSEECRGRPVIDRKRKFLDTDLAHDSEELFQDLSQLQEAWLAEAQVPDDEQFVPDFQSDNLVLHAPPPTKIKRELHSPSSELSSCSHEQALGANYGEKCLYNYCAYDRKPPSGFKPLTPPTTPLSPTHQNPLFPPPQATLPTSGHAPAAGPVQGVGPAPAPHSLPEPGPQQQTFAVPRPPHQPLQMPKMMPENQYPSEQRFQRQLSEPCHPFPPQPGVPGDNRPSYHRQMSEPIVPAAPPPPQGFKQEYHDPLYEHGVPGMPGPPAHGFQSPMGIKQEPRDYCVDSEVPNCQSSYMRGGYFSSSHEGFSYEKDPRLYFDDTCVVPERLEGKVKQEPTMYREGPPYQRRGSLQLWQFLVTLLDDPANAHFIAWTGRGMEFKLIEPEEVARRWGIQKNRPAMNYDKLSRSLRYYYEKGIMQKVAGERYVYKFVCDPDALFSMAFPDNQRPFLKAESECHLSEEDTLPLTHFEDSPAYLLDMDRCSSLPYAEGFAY
# Method in brief: as §1
# HSF1 = HSF1 (Homo sapiens, UniProt Q00613 1-529); settings: protein: recombinant; tags: N-terminal GST; chain copies: 3; dsDNA, one strand shown
# Sequence of HSF1 (Q00613 whole entry): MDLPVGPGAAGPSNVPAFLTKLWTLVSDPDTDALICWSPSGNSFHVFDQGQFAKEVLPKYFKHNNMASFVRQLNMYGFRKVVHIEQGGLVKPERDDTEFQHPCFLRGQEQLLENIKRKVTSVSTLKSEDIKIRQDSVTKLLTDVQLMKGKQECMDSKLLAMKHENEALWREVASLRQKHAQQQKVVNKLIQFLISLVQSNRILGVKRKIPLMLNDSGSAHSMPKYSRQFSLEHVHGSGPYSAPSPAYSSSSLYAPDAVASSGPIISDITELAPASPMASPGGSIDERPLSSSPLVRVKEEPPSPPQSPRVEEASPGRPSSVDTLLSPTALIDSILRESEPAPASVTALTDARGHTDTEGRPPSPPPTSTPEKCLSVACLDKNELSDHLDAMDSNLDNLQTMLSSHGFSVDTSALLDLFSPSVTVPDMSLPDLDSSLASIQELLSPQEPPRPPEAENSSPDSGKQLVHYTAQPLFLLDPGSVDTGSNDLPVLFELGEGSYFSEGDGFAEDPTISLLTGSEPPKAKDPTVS
# Method in brief: as §1
# SPIC = target: T8, SPIC (Homo sapiens, UniProt Q8N5J4 1-248); settings: protein: recombinant; tags: N-terminal GST; dsDNA, one strand shown
# T8 sequence: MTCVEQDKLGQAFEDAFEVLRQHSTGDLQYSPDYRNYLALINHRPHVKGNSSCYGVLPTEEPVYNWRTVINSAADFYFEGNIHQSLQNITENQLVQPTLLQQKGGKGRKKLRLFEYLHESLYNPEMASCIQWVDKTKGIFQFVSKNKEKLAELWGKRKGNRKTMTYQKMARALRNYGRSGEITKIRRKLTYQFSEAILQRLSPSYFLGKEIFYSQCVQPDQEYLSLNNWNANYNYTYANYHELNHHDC
# Method in brief: as §1
# ELF4 = ELF4 (Homo sapiens, UniProt Q99607 1-663); settings: protein: recombinant; tags: N-terminal GST; dsDNA, one strand shown
# Sequence of ELF4 (Q99607 whole entry): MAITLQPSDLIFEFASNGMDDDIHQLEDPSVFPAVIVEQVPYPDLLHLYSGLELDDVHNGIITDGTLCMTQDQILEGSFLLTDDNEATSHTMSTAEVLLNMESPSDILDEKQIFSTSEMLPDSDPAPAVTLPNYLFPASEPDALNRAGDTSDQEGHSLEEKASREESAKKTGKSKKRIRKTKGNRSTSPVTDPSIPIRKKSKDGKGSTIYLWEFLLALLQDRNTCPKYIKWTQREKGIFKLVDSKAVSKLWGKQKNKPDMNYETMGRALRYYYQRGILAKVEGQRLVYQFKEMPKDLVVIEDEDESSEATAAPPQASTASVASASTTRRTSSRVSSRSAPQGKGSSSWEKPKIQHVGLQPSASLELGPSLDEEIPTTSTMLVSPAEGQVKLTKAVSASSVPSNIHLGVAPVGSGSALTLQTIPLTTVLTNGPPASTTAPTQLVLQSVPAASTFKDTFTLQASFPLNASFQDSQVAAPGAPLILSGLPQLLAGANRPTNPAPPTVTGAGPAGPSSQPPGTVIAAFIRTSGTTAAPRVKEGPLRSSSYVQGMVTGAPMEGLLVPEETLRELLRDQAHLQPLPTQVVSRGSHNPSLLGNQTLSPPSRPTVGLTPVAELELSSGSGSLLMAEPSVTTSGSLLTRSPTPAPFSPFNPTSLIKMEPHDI
# Method in brief: as §1
# ELK4 = target: T9, ELK4 (Homo sapiens, UniProt P28324-2 1-405); settings: protein: recombinant; tags: N-terminal GST; dsDNA, one strand shown
# T9 sequence: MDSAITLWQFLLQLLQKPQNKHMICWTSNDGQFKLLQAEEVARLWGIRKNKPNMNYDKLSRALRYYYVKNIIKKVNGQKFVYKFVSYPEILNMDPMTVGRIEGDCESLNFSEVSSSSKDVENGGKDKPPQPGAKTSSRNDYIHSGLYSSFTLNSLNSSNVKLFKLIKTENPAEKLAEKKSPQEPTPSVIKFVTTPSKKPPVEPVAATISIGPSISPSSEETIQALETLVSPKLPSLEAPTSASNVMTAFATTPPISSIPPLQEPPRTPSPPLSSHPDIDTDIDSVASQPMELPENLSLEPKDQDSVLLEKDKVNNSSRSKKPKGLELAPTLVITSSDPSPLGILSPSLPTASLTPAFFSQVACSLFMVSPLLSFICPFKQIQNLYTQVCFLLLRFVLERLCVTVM
# Method in brief: as §1
# ETV2 = target: T10, ETV2 (Homo sapiens, UniProt O00321 1-342); settings: protein: recombinant; tags: N-terminal GST; dsDNA, one strand shown
# T10 sequence: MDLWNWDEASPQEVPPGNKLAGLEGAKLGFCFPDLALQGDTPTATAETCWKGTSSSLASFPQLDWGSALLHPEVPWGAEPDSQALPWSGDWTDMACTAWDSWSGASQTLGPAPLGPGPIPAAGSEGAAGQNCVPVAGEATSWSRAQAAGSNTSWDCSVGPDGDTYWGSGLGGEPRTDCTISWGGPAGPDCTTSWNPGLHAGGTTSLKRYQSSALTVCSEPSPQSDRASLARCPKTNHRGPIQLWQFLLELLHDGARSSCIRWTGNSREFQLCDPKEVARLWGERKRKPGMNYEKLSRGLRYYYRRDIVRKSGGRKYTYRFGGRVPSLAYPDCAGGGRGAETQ
# Method in brief: as §1
# ELF3 = target: T11, ELF3 (Homo sapiens, UniProt P78545 1-371); settings: protein: recombinant; tags: N-terminal GST; dsDNA, one strand shown
# T11 sequence: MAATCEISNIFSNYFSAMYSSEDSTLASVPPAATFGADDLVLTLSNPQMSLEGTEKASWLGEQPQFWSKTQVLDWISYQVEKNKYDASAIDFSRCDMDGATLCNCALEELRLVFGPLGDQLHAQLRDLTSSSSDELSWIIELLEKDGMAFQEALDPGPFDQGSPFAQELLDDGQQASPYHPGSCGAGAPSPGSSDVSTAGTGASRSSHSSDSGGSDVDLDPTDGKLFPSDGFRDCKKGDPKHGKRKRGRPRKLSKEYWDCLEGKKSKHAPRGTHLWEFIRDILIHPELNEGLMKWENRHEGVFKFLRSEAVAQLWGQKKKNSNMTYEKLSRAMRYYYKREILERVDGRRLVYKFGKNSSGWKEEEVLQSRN
# Method in brief: as §1
# CRX = CRX (Homo sapiens, UniProt O43186 1-299); settings: protein: recombinant; tags: N-terminal GST; dsDNA, one strand shown
# Sequence of CRX (O43186 whole entry): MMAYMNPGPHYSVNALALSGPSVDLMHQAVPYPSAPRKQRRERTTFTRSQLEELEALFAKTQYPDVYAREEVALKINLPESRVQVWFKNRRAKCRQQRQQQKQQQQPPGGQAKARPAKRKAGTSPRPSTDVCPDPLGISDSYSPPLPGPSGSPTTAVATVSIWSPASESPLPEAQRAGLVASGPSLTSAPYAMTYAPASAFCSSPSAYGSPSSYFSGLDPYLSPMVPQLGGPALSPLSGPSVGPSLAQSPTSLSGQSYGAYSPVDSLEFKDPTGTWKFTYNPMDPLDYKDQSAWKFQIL
# Method in brief: as §1
# ETV1 = ETV1 (Homo sapiens, UniProt P50549 1-477); settings: protein: recombinant; tags: N-terminal GST; dsDNA, one strand shown
# Sequence of ETV1 (P50549 whole entry): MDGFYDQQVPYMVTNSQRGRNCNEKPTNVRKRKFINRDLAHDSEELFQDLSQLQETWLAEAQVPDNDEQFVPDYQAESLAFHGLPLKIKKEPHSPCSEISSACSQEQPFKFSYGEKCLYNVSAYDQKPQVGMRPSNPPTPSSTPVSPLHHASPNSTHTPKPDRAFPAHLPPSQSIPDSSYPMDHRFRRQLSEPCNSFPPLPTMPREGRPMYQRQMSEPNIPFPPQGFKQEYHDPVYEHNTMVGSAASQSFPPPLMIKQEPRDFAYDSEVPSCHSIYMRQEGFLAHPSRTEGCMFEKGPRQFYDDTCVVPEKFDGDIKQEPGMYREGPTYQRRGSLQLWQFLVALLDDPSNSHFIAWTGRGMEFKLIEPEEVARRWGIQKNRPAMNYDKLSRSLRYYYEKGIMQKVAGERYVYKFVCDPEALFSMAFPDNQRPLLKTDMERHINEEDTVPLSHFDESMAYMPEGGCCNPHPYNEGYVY
# Method in brief: as §1
sequence,measurement,setting,value
ATCTGA,binding signal,FLI1,"1.08 fold enrichment (6-mer frequency, TF over GST control)"
same,binding signal,ELK1,"1.08 fold enrichment (6-mer frequency, TF over GST control)"
same,binding signal,GABPA,"1.21 fold enrichment (6-mer frequency, TF over GST control)"
same,binding signal,ERG,"1.07 fold enrichment (6-mer frequency, TF over GST control)"
same,binding signal,ELF1,"1.16 fold enrichment (6-mer frequency, TF over GST control)"
same,binding signal,EHF,"1.17 fold enrichment (6-mer frequency, TF over GST control)"
same,binding signal,SPIB,"1.17 fold enrichment (6-mer frequency, TF over GST control)"
same,binding signal,ELK3,"1.2 fold enrichment (6-mer frequency, TF over GST control)"
same,binding signal,FEV,"1.1 fold enrichment (6-mer frequency, TF over GST control)"
same,binding signal,ETV5,"1.07 fold enrichment (6-mer frequency, TF over GST control)"
same,binding signal,HSF1,"1.16 fold enrichment (6-mer frequency, TF over GST control)"
same,binding signal,SPIC,"1.21 fold enrichment (6-mer frequency, TF over GST control)"
same,binding signal,ELF4,"1.09 fold enrichment (6-mer frequency, TF over GST control)"
same,binding signal,ELK4,"1.2 fold enrichment (6-mer frequency, TF over GST control)"
same,binding signal,ETV2,"1.01 fold enrichment (6-mer frequency, TF over GST control)"
same,binding signal,ELF3,"1.12 fold enrichment (6-mer frequency, TF over GST control)"
same,binding signal,CRX,"1.4 fold enrichment (6-mer frequency, TF over GST control)"
same,binding signal,ETV1,"1.24 fold enrichment (6-mer frequency, TF over GST control)"
